Screening data deposited in PubChem by National Center for Advancing Translational Sciences (NCATS).
An excerpt weighted towards active compounds, which were near 5.7% of everything screened.
PI4K2A block = qHTS for small molecular inhibitors of PI4K2A; purified PI4K2A, ADP-Glo luminescence, 1 h; hits give low values; activity change, negative = inhibition, % at 76.9 µM; hit rate 0.13% among 420,000; in the data active = activity change below about -50%; inconclusive = mostly about -30% to -49%;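 note: -100% = wells without enzyme as full effect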
Target sequence (Q9BTU6 whole entry, looked up): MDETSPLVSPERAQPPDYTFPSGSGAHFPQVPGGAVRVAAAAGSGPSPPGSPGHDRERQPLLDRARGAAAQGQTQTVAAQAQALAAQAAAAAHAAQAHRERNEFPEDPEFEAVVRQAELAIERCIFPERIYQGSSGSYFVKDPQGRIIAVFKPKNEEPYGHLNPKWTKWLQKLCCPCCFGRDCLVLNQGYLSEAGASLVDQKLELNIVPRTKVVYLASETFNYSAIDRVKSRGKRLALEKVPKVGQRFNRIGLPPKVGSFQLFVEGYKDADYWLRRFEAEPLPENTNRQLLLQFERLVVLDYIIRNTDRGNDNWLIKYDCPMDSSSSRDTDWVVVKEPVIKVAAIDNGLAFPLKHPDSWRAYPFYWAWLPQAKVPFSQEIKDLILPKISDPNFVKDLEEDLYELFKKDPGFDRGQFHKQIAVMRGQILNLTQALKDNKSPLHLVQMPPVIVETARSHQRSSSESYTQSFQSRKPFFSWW
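In this quantitative HTS, ADP production by PI4K2A was quantified luminescently after 1 h at ambient temperature; 100 microM adenosine served as plate-quality control.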
Nrf2 inh = Nrf2 qHTS screen for inhibitors; A549 ARE-Fluc reporter, luciferase luminescence, 18-24 h; Potency, µM (titrated, usually from 46 µM), for the others: at the top dose activity change, negative = inhibition, most hits filed as inhibitors; hit rate 2.1% among 360,000; AID 504444, 2011; note: potency is the fitted concentration of half-maximal effect; nearly all actives have a fitted effect of over 60% in size
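Nrf2 activity is the BugLite luminescence, read 15 min after reagent at room temperature, following CellTiter-Fluor cytotoxicity readout (30 min, 37C). Compound titrations were applied for 18-24 h to 5000 A549 ARE_Fluc cells/well in 5% FBS OPTI-MEM.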
KB-V1 cytotox = qHTS assay for MDR1-selective chemotherapeutics: Primary screen using the drug-selected MDR subline cells KB-V1 | Potency, µM (series often up to 46.1 µM), actives largely listed as cytotoxic | KB-V1 MDR cells viability, CellTiter-Glo, 72 h | hit rate 3.4% among 400,000 | AID 1347076, 2019; note: potency is the fitted concentration of half-maximal effect; nearly all actives have a fitted effect of over 60% in size
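Cells of the MDR subline KB-V1 are plated, dosed with compound at multiple concentrations, and incubated 72 h at 37 degrees C; CellTiter-Glo is then added and luminescence read after 10 min.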
A549 viability = Nrf2 qHTS screen for inhibitors: counterscreen for cytotoxicity; A549 ARE-Fluc cells, CellTiter-Fluor viability, 18-24 h; Potency, µM (highest dose often 46 µM), for inactives: at the top dose activity change, negative = cytotoxicity, most hits filed as inhibitors; hit rate 0.16% among 390,000; AID 504648, 2011; note: potency is the fitted concentration of half-maximal effect
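Cytotoxicity counterscreen: CellTiter-Fluor fluorescence was measured in A549 ARE_Fluc cells after 18-24 h of compound exposure in a concentration series. The subsequent BugLite luminescent read reports ARE-luciferase activity.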
KB-3-1 tox = qHTS assay for MDR1-selective chemotherapeutics: Primary screen using the parental adenocarcinoma cell KB-3-1. KB-3-1 viability, CellTiter-Glo ATP luminescence, 72 h. Potency, µM (doses to about 46.1 µM), most hits filed as cytotoxic. hit rate 1.4% among 400,000; note: potency is the fitted concentration of half-maximal effect; nearly all actives have a fitted effect of over 60% in size
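KB-3-1 cells, DMEM (no phenol red) + 10% FBS; compound by pin transfer, 72 h, 37 °C. Readout: CellTiter-Glo luminescence after 10 min. Data normalized, curve-fitted.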
Giardia killer = Small Molecules that selectively kill Giardia lamblia: qHTS; Giardia lamblia trophozoite viability; activity change, % at 7.66 µM, hits read low; hit rate 0.15% among 340,000; in the data active = activity change below about -80%; inconclusive = between about -30% and that limit;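 note: parasites exposed to compound for two days anaerobically before the ATP read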
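Killing of trophozoites was scored by loss of ATP luminescence after a 48 hrs anaerobic exposure to compounds at 37 deg C, using 100 cells per well.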
Active calls of the source: *; i = inactive; ? = inconclusive; . = no result given. Unless noted, calls come from the whole dose curve; as a rule, active = well fitted curve in the direction sought with a large enough effect; inconclusive = small, poorly fitted or top-dose-only effect, or another doubt; inactive = no such curve, though single readings can be large; an effect the other way counts as inactive or inconclusive. Unless noted, % is set by controls: 0 for no effect and ±100 for the full control effect.

SMILES | PI4K2A block | Nrf2 inh | KB-V1 cytotox | A549 viability | KB-3-1 tox | Giardia killer
C[C@H](CCC(=O)N(c1ccccc1)c1ccccc1)CC1CCCCC1 | -2 | . | . | . | . | .
Cc1ccc(-c2noc(CCCC(=O)N3CCOCC3)n2)cc1 | 1 | -26% | i | -4% | i | 7
CCN(CC)C(=O)Cn1c(=O)c2ccccc2n2c(=S)sc(-c3cccc(C)c3)c12 | -1 | 8% | 2.9µM* | 5% | i | 15
Cc1cc2oc(=O)cc(CSc3nc(N)cc(N)n3)c2cc1C(C)C | -1 | -12% | i | -3% | i | -4
Cc1ccc(-n2c(O)c(/C=N/Nc3ccc(S(=O)(=O)N4CCOCC4)cc3[N+](=O)[O-])c3ccccc3c2=O)c(C)c1 | -11 | 18µM* | ? | ? | i | ?
Cc1ccc(OCCCCNC2CCCC(C)C2C)c(C)c1 (stereo not drawn) | -4 | ? | 21µM* | ? | 23µM* | -21
O=C(c1ccccc1)c1ccc(-n2ccnc2)c([N+](=O)[O-])c1 | 2 | ? | 18µM* | 6% | i | -23
Cc1ccc(C)c(N2CCN(C(=O)C3CCN(S(=O)(=O)c4cccc5nsnc45)CC3)CC2)c1 | -61* | ? | i | -16% | i | 28
O=C(N/N=C/C(Cl)=C/c1ccc([N+](=O)[O-])cc1)C(=O)Nc1ccccc1C(=O)O | 16 | 7% | 2.1µM* | -3% | 7.3µM* | 13
O=C(NCCOc1ccccc1)c1cccc(S(=O)(=O)N2CCN(Cc3ccccc3)CC2)c1 | -4 | . | ? | . | i | .
N#Cc1ccc(N2CCN(S(=O)(=O)c3ccc4c(c3)CC(=O)N4)CC2)cc1 | . | 7% | i | 15% | ? | .
COC(=O)[C@]1(CNC(C)=O)CC(=O)N(Cc2ccc(Cl)cc2)[C@@H]1c1ccc(OC)cc1 | -4 | . | . | . | . | .
CCC(C(=O)Nc1ccccc1N1CCCC1)c1ccccc1Cl (stereo not drawn) | 1 | . | . | . | . | .
C=CCN1[C@@H](C)COc2cccc(N3CCSCC3)c2S1(=O)=O | -5 | . | . | . | . | .
Cc1nn(Cc2ccc(Cl)cc2Cl)c(C)c1NC(=O)NC12CC3CC(CC(C3)C1)C2 | -3 | 21µM* | 15µM* | -12% | ? | 10
COc1ccc(CCNC(=S)N2CCC(Cc3ccccc3)CC2)cc1OC | 16 | ? | 15µM* | 4% | ? | 6
CCOC(=O)N1CCN(C(=O)CCNS(=O)(=O)c2ccccc2)CC1 | 2 | 5% | i | 0% | i | 29
COc1cc(C2c3cc4c(cc3OC(C)(N3CCCC3)C2C)OCO4)cc(OC)c1OC (stereo not drawn) | 2 | 27% | 2.6µM* | ? | 1.5µM* | 28
C[C@H]1C(=O)N2[C@@H](C[C@]3(c4c[nH]c5ccccc45)c4ccccc4N(S(=O)(=O)c4ccccc4)[C@H]23)C(=O)N1C | 5 | . | . | . | . | .
COc1ccc(C)cc1NC(=O)CSc1nnc(-c2ccccn2)n1Cc1ccco1 | -6 | -5% | 12µM* | -4% | i | 11
CC(=O)c1c(C)[nH]c(C(=O)CN2CCN(S(=O)(=O)c3ccc(C(C)C)cc3)CC2)c1C | 3 | 15µM* | i | -13% | ? | 1
CCn1c(=NC(=O)C2COc3ccccc3O2)sc2c(OC)ccc(OC)c21 (stereo not drawn) | -2 | -1% | 9.2µM* | 22% | i | -17
Cc1ccc(/C=C/C(=O)C2C(=O)c3ccccc3C2=O)cc1 | -4 | -10% | i | -7% | ? | -86*
CC1(C)CC2CC(C)(CN2C(=O)c2cc(-c3ccc(O)cc3)on2)C1 (stereo not drawn) | 1 | 9% | i | 0% | i | 19
Cc1ccc(NC(=O)c2ccc(C(=O)c3ccccc3)cc2)nc1 | 0 | ? | ? | -6% | 15µM* | 7
SMILES | PI4K2A block | Nrf2 inh | KB-V1 cytotox | A549 viability | KB-3-1 tox | Giardia killer
CCn1cnc2c(Nc3cc(F)cc(F)c3)nc(C(=O)COc3c(F)c(F)cc(F)c3F)nc21 | . | 15% | . | 0% | . | .
COc1ccc(/C=C2/CCc3ccccc3C2=O)cc1CN1CCOCC1 | 4 | -4% | ? | 2% | i | -2
COc1cccc(-n2cc(C(=O)Nc3ccccc3C(N)=O)c3ccccc3c2=O)c1 | -1 | -12% | . | -11% | . | .
Cc1ccc(S(=O)(=O)N2CCN(C(=O)c3ccccc3)C2C(C)C)cc1 (stereo not drawn) | 6 | 4% | ? | 3% | i | 1
Cc1ccccc1C(=O)N/N=C/c1ccc([N+](=O)[O-])s1 | -7 | 10µM* | ? | -22% | i | ?
O=C(CCn1cnc(-c2ccccc2)c1-c1ccccc1)N/N=C/c1ccc(O)cc1 | -5 | -19% | i | -21% | ? | 5
COc1ccccc1OC(C)C(=O)Nc1nc(-c2ccc(S(=O)(=O)N3CCOCC3)cc2)cs1 (stereo not drawn) | 0 | 4% | 4.6µM* | ? | i | -9
CS(=O)(=O)c1ccc(Cl)c(NC(=O)CCl)c1 | -1 | 21µM* | 21µM* | -15% | 6.5µM* | 37
Cc1cc(C)nc(SCC(=O)Nc2ccc(S(=O)(=O)NC(C)(C)C)cc2)n1 | -2 | ? | 21µM* | -25% | i | -1
CCOc1ccc(C(=O)NCCn2cc(SCC(=O)NCCc3ccc(OC)c(OC)c3)c3ccccc32)cc1 | 2 | -30% | i | -9% | i | .
Cc1ccc(S(=O)(=O)c2cccc(S(=O)(=O)N3CCOCC3)c2)cc1S(=O)(=O)N1CCOCC1 | 4 | 15% | i | -10% | i | 14
COc1ccc(S(=O)(=O)c2c(Nc3c(C)cccc3C)sc(C(=O)c3ccc(F)cc3)c2N)cc1 | 0 | . | ? | -11% | 5.8µM* | .
COCCCNC(=S)N1CCCN(c2nc3cc(C)ccc3cc2C#N)CC1 | -2 | 16µM* | ? | -12% | i | -23
Cc1ccc(-c2cc(C(=O)NCCCn3ccnc3)c3cc(Br)ccc3n2)o1 | -28 | . | 21µM* | -2% | i | -7
Cc1ccc(NC(NC(=O)c2ccccc2[N+](=O)[O-])C(Cl)(Cl)Cl)cc1 (stereo not drawn) | 2 | ? | 21µM* | -16% | i | -3
COc1cccc(C2c3c(ncn(-c4ccccc4)c3=N)Oc3ccc4ccccc4c32)c1OC (stereo not drawn) | 0 | . | . | . | . | .
Cc1cc(F)ccc1S(=O)(=O)N1CCC2(CC1)OCCN2S(=O)(=O)c1cccs1 | 3 | 12µM* | i | -12% | i | 10
O=C1CC(N2CCOCC2)C(=O)N1Cc1ccc(N2CCCC2=O)cc1 (stereo not drawn) | 4 | 13% | i | -2% | i | -5
CCC(C(=O)NCCc1ccc(C)cc1)n1nc(C)c2c(C)n(-c3ccccc3)nc2c1=O (stereo not drawn) | -5 | 16µM* | i | -18% | i | 18
